In PubChem BioAssay AID1159580 (chemical genetic matrix, 2015):
Where “and” joins values, the source holds several entries; their conditions need not be identical. Equal entries are not always repeated. Among all 5,500 compounds or so, about 2,000 (36%) were called active. Another 18% or so got no clear call; they are omitted. The list shows a part of the results. Unmarked numbers belong to inactive results. Cut-off read from the data, not from the text of the source: active = normalized growth mostly below about 0.91 (no sharp cut-off); inconclusive = no clear call, values can overlap the other calls; inactive = mostly above about 0.92.

Test: chemical genetic growth profiling, strain panel (AID 1159580);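 note: tested at 20 µM; growth read once vehicle control cultures reached saturation at 30 °C; 1 = growth at the plate median or of vehicle wells; lower values mean less growth of the strain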
Conditions: S. cerevisiae deletion strains, growth OD

C/C=C(\C)C(=O)O[C@@H]1c2c(ccc3ccc(=O)oc23)OC(C)(C)[C@@H]1OC(C)=O
normalized growth (locus YAL013W, strain DEP1, hits give low values): 1.01 | normalized growth (locus YAL021C, strain ccr4, hits give low values): 1.01 | normalized growth (locus YAL026C, strain drs2, hits give low values): 0.989 | normalized growth (locus YAL030W, strain snc1, hits give low values): 0.996 | normalized growth (locus YBL061C, strain skt5, hits give low values): 0.994 | normalized growth (locus YBR009C, strain hhf1, hits give low values): 1.03 | normalized growth (locus YBR021W, strain FUR4, hits give low values): 1.03 | normalized growth (locus YBR023C, strain chs3, hits give low values): 0.987 | normalized growth (locus YBR171W, strain sec66, hits give low values): 0.98 | normalized growth (locus YBR229C, strain ROT2, hits give low values): 0.995 | normalized growth (locus YBR231C, strain swc5, hits give low values): 1 | normalized growth (locus YBR279W, strain paf1, hits give low values): 1.01 | normalized growth (locus YCL011C, strain gbp2, hits give low values): 1.01 | normalized growth (locus YCL016C, strain dcc1, hits give low values): 0.993 | normalized growth (locus YCL029C, strain bik1, hits give low values): 1.03 | normalized growth (locus YCL061C, strain MRC1, hits give low values): 0.985 | normalized growth (locus YCL069W, strain vba3, hits give low values): 1.01 | normalized growth (locus YCR088W, strain abp1, hits give low values): 0.996 | normalized growth (locus YDL005C, strain med2, hits give low values): 0.981 | normalized growth (locus YDL035C, strain GPR1, hits give low values): 0.995 | normalized growth (locus YDL040C, strain nat1, hits give low values): 0.998 | normalized growth (locus YDL074C, strain BRE1, hits give low values): 1 | normalized growth (locus YDL101C, strain DUN1, hits give low values): 1.01 | normalized growth (locus YDL134C, strain PPH21, hits give low values): 0.974 | normalized growth (locus YDL185W, strain tfp1, hits give low values): 1.02 | normalized growth (locus YDL192W, strain arf1, hits give low values): 0.992 | normalized growth (locus YDR001C, strain nth1, hits give low values): 1.01 | normalized growth (locus YDR069C, strain doa4, hits give low values): 1 | normalized growth (locus YDR101C, strain arx1, hits give low values): 1.03 | normalized growth (locus YDR137W, strain rgp1, hits give low values): 0.842 (active) | normalized growth (locus YDR150W, strain NUM1, hits give low values): 0.997 | normalized growth (locus YDR159W, strain sac3, hits give low values): 0.989 | normalized growth (locus YDR162C, strain NBP2, hits give low values): 0.983 | normalized growth (locus YDR195W, strain ref2): 1.06 | normalized growth (locus YDR297W, strain sur2, hits give low values): 0.995 | normalized growth (locus YDR318W, strain mcm21, hits give low values): 0.974 | normalized growth (locus YDR334W, strain swr1, hits give low values): 1 | normalized growth (locus YDR335W, strain msn5, hits give low values): 1.02 | normalized growth (locus YDR388W, hits give low values): 1 | normalized growth (locus YDR392W, strain spt3, hits give low values): 0.762 | normalized growth (locus YDR502C, strain sam2, hits give low values): 0.991 | normalized growth (locus YEL003W, strain gim4, hits give low values): 1.01 | normalized growth (locus YEL037C, strain rad23, hits give low values): 1.01 | normalized growth (locus YEL061C, strain CIN8 (second series), hits give low values): 1 | normalized growth (locus YEL061C, strain CIN8, hits give low values): 0.991 | normalized growth (locus YER015W, strain faa2, hits give low values): 1.01 | normalized growth (locus YER016W, strain bim1, hits give low values): 0.993 | normalized growth (locus YER110C, hits give low values): 1.01 | normalized growth (locus YER111C, strain swi4, hits give low values): 0.994 | normalized growth (locus YER155C, strain BEM2 (second series), hits give low values): 1.03 | normalized growth (locus YER155C, strain BEM2, hits give low values): 1.01 | normalized growth (locus YER167W, strain BCK2, hits give low values): 0.997 | normalized growth (locus YFR010W, strain ubp6, hits give low values): 1.02 | normalized growth (locus YGL078C, strain dbp3, hits give low values): 1 | normalized growth (locus YGL086W, strain mad1, hits give low values): 1.05 | normalized growth (locus YGL167C, strain pmr1, hits give low values): 0.984 | normalized growth (locus YGL173C, strain kem1, hits give low values): 0.991 | normalized growth (locus YGL227W, strain vid30, hits give low values): 0.991 | normalized growth (locus YGL240W, strain doc1, hits give low values): 0.985 | normalized growth (locus YGL248W, strain PDE1, hits give low values): 0.993 | normalized growth (locus YGL253W, strain hxk2, hits give low values): 0.963 | normalized growth (locus YGR078C, strain PAC10, hits give low values): 1 | normalized growth (locus YGR135W, strain pre9, hits give low values): 0.987 | normalized growth (locus YGR252W, strain gcn5, hits give low values): 1 | normalized growth (locus YHR013C, strain ard1, hits give low values): 0.971 | normalized growth (locus YHR027C, strain rpn1, hits give low values): 1 | normalized growth (locus YHR030C, strain SLT2, hits give low values): 0.996 and 0.998 | normalized growth (locus YHR079C, strain IRE1 (second series), hits give low values): 0.998 | normalized growth (locus YHR079C, strain IRE1, hits give low values): 1.01 | normalized growth (locus YHR094C, strain hxt1, hits give low values): 1 | normalized growth (locus YHR129C, strain ARP1, hits give low values): 1 | normalized growth (locus YHR142W, strain chs7, hits give low values): 0.987 | normalized growth (locus YHR200W, strain rpn10, hits give low values): 1.02 | normalized growth (locus YIL066C, strain RNR3, hits give low values): 0.992 | normalized growth (locus YIL073C, strain SPO22, hits give low values): 0.989 | normalized growth (locus YIL125W, strain kgd1, hits give low values): 1.01 | normalized growth (locus YIR030C, strain dcg1, hits give low values): 0.994 | normalized growth (locus YJL092W, strain hpr5, hits give low values): 0.99 | normalized growth (locus YJL095W, strain BCK1 (second series), hits give low values): 0.994 | normalized growth (locus YJL095W, strain BCK1, hits give low values): 0.956 and 1.05 | normalized growth (locus YJL115W, strain asf1, hits give low values): 0.995 | normalized growth (locus YJL129C, strain trk1, hits give low values): 0.953 | normalized growth (locus YJL134W, strain LCB3, hits give low values): 0.996 | normalized growth (locus YJL154C, strain vps35, hits give low values): 1.01 | normalized growth (locus YJL164C, strain tpk1, hits give low values): 1 | normalized growth (locus YJL166W, strain qcr8, hits give low values): 0.968 | normalized growth (locus YJL168C, strain set2, hits give low values): 1.01 | normalized growth (locus YJL187C, strain SWE1 (second series), hits give low values): 1 | normalized growth (locus YJL187C, strain SWE1, hits give low values): 0.991 | normalized growth (locus YJR043C, strain POL32, hits give low values): 1.02 | normalized growth (locus YJR066W, strain TOR1, hits give low values): 0.958 | normalized growth (locus YJR075W, strain HOC1, hits give low values): 0.993 | normalized growth (locus YKL009W, strain mrt4, hits give low values): 0.997 | normalized growth (locus YKL068W, hits give low values): 1.01 | normalized growth (locus YKL085W, strain MDH1 (second series), hits give low values): 0.991 | normalized growth (locus YKL085W, strain MDH1, hits give low values): 0.991 | normalized growth (locus YKL160W, strain elf1, hits give low values): 0.939 | normalized growth (locus YKR001C, strain vps1, hits give low values): 1.02 | normalized growth (locus YKR026C, strain gcn3, hits give low values): 0.996 | normalized growth (locus YKR091W, strain srl3, hits give low values): 0.996 | normalized growth (locus YLL001W, strain dnm1, hits give low values): 0.972 | normalized growth (locus YLL026W, hits give low values): 0.992 | normalized growth (locus YLL041C, strain sdh2, hits give low values): 0.998 | normalized growth (locus YLR027C, strain aat2, hits give low values): 0.992 | normalized growth (locus YLR039C, strain RIC1, hits give low values): 0.946 | normalized growth (locus YLR058C, strain SHM2, hits give low values): 0.995 | normalized growth (locus YLR102C, strain apc9, hits give low values): 1.01 | normalized growth (locus YLR113W, strain HOG1, hits give low values): 1.01 | normalized growth (locus YLR221C, strain rsa3, hits give low values): 0.971 | normalized growth (locus YLR258W, strain gsy2, hits give low values): 0.997 | normalized growth (locus YLR262C, strain YPT6 (second series), hits give low values): 0.846 (active) | normalized growth (locus YLR262C, strain YPT6, hits give low values): 0.913 | normalized growth (locus YLR268W, strain sec22, hits give low values): 1.02 | normalized growth (locus YLR320W, strain mms22, hits give low values): 0.943 | normalized growth (locus YLR330W, strain CHS5, hits give low values): 1.01 | normalized growth (locus YLR342W, strain FKS1 (second series), hits give low values): 1.01 | normalized growth (locus YLR342W, strain FKS1, hits give low values): 0.998 | normalized growth (locus YLR357W, strain rsc2, hits give low values): 1.04 | normalized growth (locus YLR370C, strain arc18, hits give low values): 0.996 | normalized growth (locus YLR371W, strain rom2, hits give low values): 1.02 | normalized growth (locus YLR384C, strain iki3, hits give low values): 0.988 | normalized growth (locus YLR418C, strain cdc73, hits give low values): 0.97 | normalized growth (locus YML016C, strain PPZ1, hits give low values): 0.995 | normalized growth (locus YML032C, strain rad52, hits give low values): 0.99 | normalized growth (locus YML120C, strain ndi1, hits give low values): 0.993 | normalized growth (locus YML124C, strain tub3, hits give low values): 0.988 | normalized growth (locus YMR058W, strain fet3, hits give low values): 1 | normalized growth (locus YMR078C, strain ctf18, hits give low values): 1 | normalized growth (locus YMR125W, strain sto1, hits give low values): 0.967 | normalized growth (locus YMR129W, hits give low values): 0.992 | normalized growth (locus YMR205C, strain PFK2, hits give low values): 0.919 | normalized growth (locus YMR223W, strain ubp8, hits give low values): 0.979 | normalized growth (locus YMR231W, strain pep5, hits give low values): 0.998 | normalized growth (locus YMR307W, strain GAS1, hits give low values): 0.929 | normalized growth (locus YNL067W, strain RPL9B, hits give low values): 0.997 | normalized growth (locus YNL071W, strain lat1, hits give low values): 0.963 | normalized growth (locus YNL153C, strain GIM3, hits give low values): 1.02 | normalized growth (locus YNL183C, strain NPR1, hits give low values): 0.996 | normalized growth (locus YNL209W, strain ssb2, hits give low values): 1 | normalized growth (locus YNL233W, strain BNI4, hits give low values): 1.02 | normalized growth (locus YNL248C, strain rpa49, hits give low values): 0.956 | normalized growth (locus YNL250W, strain rad50, hits give low values): 1.02 | normalized growth (locus YNL271C, strain bni1, hits give low values): 1 | normalized growth (locus YNL298W, strain CLA4, hits give low values): 1.01 | normalized growth (locus YNL307C, strain MCK1, hits give low values): 1 | normalized growth (locus YNL322C, strain KRE1 (second series), hits give low values): 0.991 | normalized growth (locus YNR049C, strain mso1, hits give low values): 0.992 | normalized growth (locus YNR052C, strain pop2, hits give low values): 0.995 | normalized growth (locus YOL006C, strain TOP1, hits give low values): 1.04 | normalized growth (locus YOL012C, strain htz1): 1.21 | normalized growth (locus YOL147C, strain pex11, hits give low values): 0.996 | normalized growth (locus YOR001W, strain rrp6, hits give low values): 1.02 | normalized growth (locus YOR061W, strain CKA2, hits give low values): 0.99 | normalized growth (locus YOR069W, strain VPS5, hits give low values): 0.995 | normalized growth (locus YOR070C, strain gyp1, hits give low values): 0.999 | normalized growth (locus YOR080W, strain dia2, hits give low values): 1.01 | normalized growth (locus YOR083W, strain WHI5, hits give low values): 0.953 | normalized growth (locus YOR106W, strain vam3, hits give low values): 0.977 | normalized growth (locus YOR136W, strain idh2, hits give low values): 1.03 | normalized growth (locus YOR144C, strain elg1, hits give low values): 1.01 | normalized growth (locus YOR184W, strain ser1, hits give low values): 0.959 | normalized growth (locus YOR231W, strain MKK1, hits give low values): 0.991 | normalized growth (locus YOR265W, strain rbl2, hits give low values): 0.991 | normalized growth (locus YOR270C, strain vph1, hits give low values): 0.912 | normalized growth (locus YOR290C, strain snf2, hits give low values): 0.972 | normalized growth (locus YOR316C, strain cot1, hits give low values): 0.999 | normalized growth (locus YPL051W, strain arl3, hits give low values): 0.96 | normalized growth (locus YPL055C, strain LGE1, hits give low values): 1 | normalized growth (locus YPL078C, strain atp4, hits give low values): 0.972 | normalized growth (locus YPL106C, strain sse1, hits give low values): 1.04 | normalized growth (locus YPL240C, strain hsp82, hits give low values): 1 | normalized growth (locus YPL241C, strain CIN2, hits give low values): 0.986 | normalized growth (locus YPL256C, strain CLN2, hits give low values): 0.99 | normalized growth (locus YPR119W, strain clb2, hits give low values): 0.993 | normalized growth (locus YPR141C, strain kar3, hits give low values): 1.01 | normalized growth (locus YPR163C, strain tif3, hits give low values): 0.996 | normalized growth (locus YPR167C, strain met16, hits give low values): 0.99 | normalized growth (strain wtn01, hits give low values): 1.05
